# Experimental data: the OligoGym collection
# Molecular target: BCL7A
# Experiment: pooled miR-30 sensor sort-seq; sequence = guide strand
# Conditions: shRNA
# Note: reference of the scale not given here.
row,Sequence,sensor-assay potency score (higher = more potent)
1,TACAGCAGCAACACAAATGGAA,-0.286
2,ATAATGAACATTCCAAACCATG,-1.57
3,ATTCTGACCACTGCGATCCTGC,-0.637
4,TTAGAAAATGGAATCCAGCAGA,-0.0728
5,TTGATATCATCTTTGGCCCGGC,-0.0024
6,TATCGTTACATAGAGAAGTGGG,0.305
7,TGAGCCACACTTCTCGTCCTTG,-0.721
8,TAACACACAACTCAAAGGGAGT,-1.29
9,TTTAAGACAGAAACCTTTCGGC,0.668
10,TTTTGCAGTCTTGTCATTCTGC,0.59
11,TTGAAATTCAGGAACATTTTGA,-0.466
12,AACATTTTGATTCTTCTCGAAG,-1.09
13,TAGGGATGTGTCACCAACGGTC,-0.791
14,TACTGCTGTACAACACACCAAA,-0.883
15,TTTCTCTGAGCTGTTCATCGAA,-0.326
16,TTGTTTTTGTCATCAACCTTGG,-0.192
17,TTGTGGAATGTGTAGCCGCAGC,-1.01
18,TTCTCTGAGCTGTTCATCGAAT,-0.798
19,TTCATCGAATGTTCCATCGAGG,-0.362
20,TTCAGGAACATTTTGATTCTTC,-0.0367

# Molecular target: BDH2
# Experiment: as above
# Conditions: shRNA
row,Sequence,sensor-assay potency score (higher = more potent)
1,TTTGTTTCTTCTTTGTGACATC,-0.953
2,TTAAAGAGAACATCAAGTCTCT,0.782
3,TTGGACTCATTAATGTCTGTGG,-0.0604
4,TTCACAACTCCTTTGACGCTGG,0.0987
5,TAATATTGCCAGATTTCTGAGC,-0.452
6,TTGATCATCAGGTACATGCTGC,0.603
7,TATTGCCAGATTTCTGAGCAAG,-1.16
8,AAACTGATCAATTTGTTTCTTC,0.524
9,TTCTTTCTTGTAGAGATGGCGT,-0.55
10,TTACATAAGCAGATTCATCAGA,0.11
11,TTCCATGATGGACAAAACCAGC,-1.2
12,TTGGTTGTGCTGTACACACATC,-1.05

# Molecular target: BEST2
# Experiment: as above
# Conditions: shRNA
row,Sequence,sensor-assay potency score (higher = more potent)
1,TAAATCACAAGCTTCTCGAAGT,-0.564
2,AAGCGCTTGAACACCGCGGTGC,0.183
3,TAGCGCATGAGTGTGCGCCGGT,-0.558
4,ATAAATCACAAGCTTCTCGAAG,-0.809
5,TACGCTAATCCAGTCATAGTGA,-0.195
6,AACTTCTTGCGCTCCTCGCGGG,-0.5
7,TAGTGAAAGAGCATTCCACATT,-0.946
8,TGGAACTGCATGTCTTCTTTGG,-0.925
